Assay outcomes: PubChem, The Scripps Research Institute Molecular Screening Center
ssDAF12 agonist – S. stercoralis DAF-12 nuclear receptor activators, primary screen, cell-based, luminescence, HEK293, GRIP1 co-expression, lit1-tk-luc; activation, % at 6.8 µM; HEK293 ssDAF-12/GRIP1 lit1-tk-luc reporter; % of 3 µM dafachronic acid response; actives 1% (n = 370,000); Nuclear hormone receptor DAF-12 (Strongyloides stercoralis); AID 652126, 2013;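 active means activation above the mean over all tested compounds plus 3 SD, cut at about 0.9% in these data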;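 further: 0% = DMSO-only wells and 100% = 3 µM delta7-dafachronic acid wells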
hcDAF12 agonist – H. contortus DAF-12 nuclear receptor activators, primary screen, cell-based, luminescence, HEK293, lit1-tk-luc reporter | HEK293 hcDAF-12 lit1-tk-luc reporter; 0% DMSO, 100% Δ7-dafachronic acid | activation, % at 6.8 µM | actives 1.4% (n = 370,000) | AID 652067, 2013;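 active means activation above the mean of all tested compounds plus 3 SD, cut at about 5.5% in these data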;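 further: 100% = response to 3 µM Δ7-dafachronic acid high control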
DAX1 inh-1 – DAX1 (NR0B1) inhibitors on StAR promoter, primary screen, cell-based, luminescence, SF-1 (NR5A1), full-length DAX-1. inhibition, % at 6.8 µM. actives 1.1% (n = 370,000). HEK293T StAR-luciferase reporter, SF-1/DAX-1 repression relief. AID 652010, 2013;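 active means inhibition above the mean over all tested compounds plus 3 SD, cut at about 3.6% in these data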;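 further: 0% = DAX-1 cells with DMSO and 100% = cells lacking DAX-1 with DMSO; higher inhibition means more luminescence from relief of DAX-1 repression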
DAX1 inh-2 – DAX1 (NR0B1) inhibitors, primary screen, cell-based, HEK293, Gal4-DAX1, luciferase luminescence | Nuclear receptor subfamily 0 group B member 1 (Homo sapiens), P51843 | HEK293 Gal4-DAX1 luciferase reporter | inhibition, % at 6.75 µM | actives 0.99% (n = 340,000);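 active means inhibition above the mean over all tested compounds plus 3 SD, cut at about 4.2% in these data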;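 further: 0% = DAX1-transfected cells with DMSO and 100% = empty-vector control cells with DMSO; inhibition shows as a rise in luminescence from relieved DAX1 repression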
Target sequence (P51843 207-470 limits assumed): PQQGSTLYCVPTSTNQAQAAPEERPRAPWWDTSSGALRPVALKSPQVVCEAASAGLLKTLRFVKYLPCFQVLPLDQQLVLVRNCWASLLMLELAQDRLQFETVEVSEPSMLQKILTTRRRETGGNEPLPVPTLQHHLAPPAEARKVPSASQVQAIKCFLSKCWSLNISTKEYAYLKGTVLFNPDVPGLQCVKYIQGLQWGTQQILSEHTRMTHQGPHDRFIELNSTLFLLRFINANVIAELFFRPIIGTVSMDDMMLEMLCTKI
hgDAF12 agonist – H. glycines DAF-12 receptor agonists, primary screen, cell-based, luminescence, HEK293, GAL4 fusion, UAS-luciferase; Nuclear hormone receptor DAF-12 (Heterodera glycines), GAL4 fusion; HEK293 GAL4-hgDAF12 UAS-luciferase reporter, agonist luminescence; normalized to butyrate control; activation, % at 6.8 µM; actives 1.8% (n = 370,000);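 active means activation above a cutoff set at the mean of all screened compounds plus 3 SD, cut at about 10% in these data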;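 further: 0% = DMSO wells and 100% = sodium butyrate wells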
* marks the source's active call; other numbers are inactive results. Compounds with a hit are over-represented: about 4.1% of the library has one in this group of screens.

Screening COCC(=O)Nc1ccc2c(c1)OCO2 returned ssDAF12 agonist -1, hcDAF12 agonist -1, DAX1 inh-1 0, DAX1 inh-2 -3 and hgDAF12 agonist -2.
COC(=O)[C@]12C[C@H](CC(=O)NCc3cccs3)C(=O)N(Cc3ccc(Cl)cc3Cl)C1=C[C@H](COCc1ccccc1)O[C@@H]2C was read as ssDAF12 agonist -1, hcDAF12 agonist 1, DAX1 inh-1 -1 and hgDAF12 agonist -2.
For CC(=O)Nc1cc(C)ns1 the results were ssDAF12 agonist -1, hcDAF12 agonist -1, DAX1 inh-1 0, DAX1 inh-2 4.3* and hgDAF12 agonist 4.
Screening O=C(NC1CCCC1)c1ccc2c(c1)S(=O)(=O)c1ccccc1C2=O returned ssDAF12 agonist -2, hcDAF12 agonist -2, DAX1 inh-1 -1, DAX1 inh-2 -1 and hgDAF12 agonist -3.
For Cc1cc(Nc2ccc(F)cc2F)n2nc(C)nc2n1 the results were ssDAF12 agonist 0, hcDAF12 agonist 4, DAX1 inh-1 1, DAX1 inh-2 4.9* and hgDAF12 agonist 2.
For COc1cccc(CSc2nc3ccccc3[nH]2)c1 the results were ssDAF12 agonist -1, hcDAF12 agonist 1, DAX1 inh-1 2, DAX1 inh-2 1 and hgDAF12 agonist 13*.
CCOc1cc(/C=C2\CCCC(C(=O)C(F)(F)F)=C2O)ccc1O was read as ssDAF12 agonist -1, hcDAF12 agonist -1, DAX1 inh-1 3.7*, DAX1 inh-2 1 and hgDAF12 agonist 7.
Screening Cn1cccc1Cc1nnc(SCC(=O)N2CCOCC2)n1-c1ccc(F)cc1 returned ssDAF12 agonist -1, hcDAF12 agonist -2, DAX1 inh-1 -1, DAX1 inh-2 4.2* and hgDAF12 agonist 0.
Screening CCCCN(C(=O)C1=COCCO1)c1c(N)n(CCCC)c(=O)[nH]c1=O returned ssDAF12 agonist -1, hcDAF12 agonist 0, DAX1 inh-1 1, DAX1 inh-2 0 and hgDAF12 agonist 1.
Screening CC(Oc1ccccc1)C(=O)NC1=NCCS1 (centres undefined) returned ssDAF12 agonist 0, hcDAF12 agonist 1, DAX1 inh-1 4.0*, DAX1 inh-2 4 and hgDAF12 agonist 5.
`COc1cc(OC)cc(OC(=O)C2CCN(C3=NS(=O)(=O)c4ccccc43)CC2)c1` gave ssDAF12 agonist -1, hcDAF12 agonist -1, DAX1 inh-1 0, DAX1 inh-2 1 and hgDAF12 agonist -1.
`C/C(=N/NC(=O)c1sc(NS(=O)(=O)c2ccccc2)nc1C)c1ccc(F)cc1` gave ssDAF12 agonist -1, hcDAF12 agonist -2, DAX1 inh-1 0, DAX1 inh-2 0 and hgDAF12 agonist 1.
For CNc1ccc(N=Nc2cccc3ncccc23)cc1 the results were ssDAF12 agonist -1, hcDAF12 agonist -1, DAX1 inh-1 -3, DAX1 inh-2 -1 and hgDAF12 agonist -5.
For COc1ccc(N2C(=O)C3C(c4ccc(OC)cc4O)NC(Cc4ccccc4)(C(=O)O)C3C2=O)cc1 (centres undefined) the results were ssDAF12 agonist 0, hcDAF12 agonist 0, DAX1 inh-1 0, DAX1 inh-2 7.6* and hgDAF12 agonist 2.
Screening COC(=O)Cc1nnn2c1[C@H](C)[C@H](C(C)(C)C)OCC2 returned ssDAF12 agonist -1, hcDAF12 agonist 1, DAX1 inh-1 1 and hgDAF12 agonist 1.
`CC(=O)Nc1cc(-c2cccc(F)c2)cn2c(-c3ccc(F)c(Cl)c3)cnc12` gave ssDAF12 agonist -1, hcDAF12 agonist 0, DAX1 inh-1 4.5* and hgDAF12 agonist -2.
Screening O=C(CN1CCN(Cc2ccc(F)cc2)CC1)Nc1nc2ccccc2s1 returned ssDAF12 agonist 0, hcDAF12 agonist 3, DAX1 inh-1 0, DAX1 inh-2 1 and hgDAF12 agonist 1.
